Only some compounds are listed: those with a hit (about 3.7% of all), similar ones and a draw of the others.
tim10-1 inh = tim10-1 yeast growth inhibition; S. cerevisiae tim10-1 ts strain growth, BacTiter-Glo, 24 h; inhibition, % at 20 µM; 2.2% of 330,000 active;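 active means inhibition of at least 40%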;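 further: mutant grown at 25 °C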
tim23-1 inh = inhibits growth of tim23-1 mutant yeast. S. cerevisiae tim23-1 growth, BacTiter-Glo luminescence, 24 h. inhibition, % at 20 µM. 1.3% of 330,000 active. AID 463212;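 active means growth inhibition of the mutant yeast at or above 50%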;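 further: temperature-sensitive mutant grown at 25 °C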
NLRP3 yeast inh = blocks the NALP3 inflammasome reconstituted in yeast; inhibition, % at 10 µM; 0.39% of 330,000 active; Yeast reconstituted NLRP3/ASC/caspase-1, beta-gal luminescence, 24 h;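 active means inhibition of 50% or more; inactive means inhibition below 50%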
TIM10 inh = growth inhibitors of TIM10 yeast strain | S. cerevisiae TIM10 strain growth, BacTiter-Glo luminescence, 24 h | inhibition, % at 10 µM | 1.4% of 330,000 active;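 active means inhibition of 40% or more at the single tested concentration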;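 further: wild-type TIM10 isogenic control strain grown at permissive 25 °C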
PfHsp90 set2 = growth inhibition of yeast expressing Plasmodium Hsp90; S. cerevisiae expressing PfHsp90, BacTiter-Glo ATP, 48 h; yeast lacking PDR1 and PDR3 efflux regulators; 0.32% of 310,000 active; inhibition, % at 9.4 µM;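 active means every replicate shows inhibition above about 80%, whatever the replicate mean, limit read from the data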
tim10-1 conf = confirmation of tim10-1 mutant yeast growth inhibitors; shares compounds with tim10-1 inh; S. cerevisiae tim10-1 ts strain growth, BacTiter-Glo, 24 h; inhibition, % at 20 µM; 56% of 7,400 active;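 active means inhibition of yeast growth at or above a set limit in either of two repeat tests at 20 µM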;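 further: tim10-1 mutant grown at permissive 25 °C to find synthetic lethal compounds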
tim10 confirm = TIM10 yeast growth inhibition, confirmed; S. cerevisiae tim10 strain growth, BacTiter-Glo luminescence, 24 h; shares compounds with TIM10 inh; 63% of 4,600 active; inhibition, % at 10 µM;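 active means inhibition of yeast growth at or above a set limit in either of two replicates at 10 µM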; further: this counterscreen used the strain with wild-type TIM10
Numbers stand for hits.

What do the screens show for `CCOC(=O)c1ccc(NC(=O)CC2Sc3ncnn3C2=O)cc1` (centres undefined)?
tim10-1 inh: 61.4; tim23-1 inh: inactive; NLRP3 yeast inh: inactive; TIM10 inh: 75.2; tim10-1 conf: 58.3; tim10 confirm: 58.3

Results for COc1ccc(/C=N/NC(=O)c2cc3c(OC)ccc(OC)c3[nH]2)cc1O ?
tim10-1 inh: inactive; tim23-1 inh: inactive; NLRP3 yeast inh: inactive; TIM10 inh: inactive; PfHsp90 set2: inactive

Results for COC(=O)c1cc(NC(=S)Nc2cc(Cl)cc(Cl)c2)cc(C(=O)OC)c1 ?
tim10-1 inh: 49.3; tim23-1 inh: inactive; NLRP3 yeast inh: inactive; TIM10 inh: 50.5; PfHsp90 set2: inactive; tim10-1 conf: 32.6; tim10 confirm: inactive

Results for Cc1ccccc1CN(C)CCS(=O)(=O)c1cc(Cl)ccc1Cl ?
tim10-1 inh: inactive; tim23-1 inh: inactive; NLRP3 yeast inh: inactive; TIM10 inh: inactive; PfHsp90 set2: inactive

What do the screens show for `O=C(O)c1ccc(/C=N/NC(=O)c2ccc3c(c2)OCCO3)cc1`?
tim10-1 inh: inactive; tim23-1 inh: inactive; NLRP3 yeast inh: inactive; TIM10 inh: inactive; PfHsp90 set2: inactive

Results for O=C(NCc1ccc2c(c1)OCO2)C1CCN(c2nccc(C(F)(F)F)n2)CC1 ?
tim10-1 inh: inactive; tim23-1 inh: inactive; NLRP3 yeast inh: inactive; TIM10 inh: inactive; PfHsp90 set2: inactive

What do the screens show for `O=C(c1cccc2ccccc12)n1nnc2ccccc21`?
tim10-1 inh: 66.5; tim23-1 inh: inactive; NLRP3 yeast inh: inactive; TIM10 inh: 58.7; tim10-1 conf: 61.1; tim10 confirm: 72.7

Results for O=C(CCl)c1ccc2c(c1)CCN2C(=O)C1CCCCC1 ?
tim10-1 inh: 61.9; tim23-1 inh: inactive; NLRP3 yeast inh: inactive; TIM10 inh: 76.1; tim10-1 conf: 36.2; tim10 confirm: 65.1

How did O=C1CC[C@@H]2CC(N3CCN(c4ccccc4)CC3)C[C@@H]3CCN1[C@H]23 (some centres undefined) do in these assays?
PfHsp90 set2: inactive

What do the screens show for `CCCCn1c(N)c(N(C(=O)CSc2nnc(C)n2-c2ccccc2)C2CCCC2)c(=O)[nH]c1=O`?
tim10-1 inh: inactive; tim23-1 inh: inactive; NLRP3 yeast inh: inactive; TIM10 inh: inactive; PfHsp90 set2: inactive

Results for N/C(CCS(=O)(=O)c1ccc(Cl)cc1)=N\OC(=O)c1ccccc1Cl ?
tim10-1 inh: 61.7; tim23-1 inh: inactive; NLRP3 yeast inh: inactive; TIM10 inh: 51.4; PfHsp90 set2: inactive; tim10-1 conf: 70.7; tim10 confirm: 50.5

How did Cc1ccc(-c2csc3ncnc(Sc4nnc(CN5CCCCCC5=O)o4)c23)cc1 do in these assays?
tim10-1 inh: 40; tim23-1 inh: inactive; NLRP3 yeast inh: inactive; TIM10 inh: 56; PfHsp90 set2: inactive; tim10-1 conf: 36; tim10 confirm: 39

How did CCCn1c(SCC(=O)N2CCc3ccccc32)n[nH]c1=O do in these assays?
tim10-1 inh: inactive; tim23-1 inh: inactive; NLRP3 yeast inh: inactive; TIM10 inh: inactive

Results for CO/N=C/c1ccc(Sc2ccccc2N)c([N+](=O)[O-])c1 ?
tim10-1 inh: 49.2; tim23-1 inh: inactive; NLRP3 yeast inh: inactive; TIM10 inh: 43.9; PfHsp90 set2: inactive; tim10-1 conf: 35.4; tim10 confirm: inactive

What do the screens show for `CCOC(=O)N/N=C\c1ccc(-c2cc(Cl)ccc2Cl)o1`?
tim10-1 inh: 44.1; tim23-1 inh: inactive; NLRP3 yeast inh: inactive; TIM10 inh: 41.2; PfHsp90 set2: inactive; tim10-1 conf: 34.1; tim10 confirm: 34.6

Results for COc1ccc(-c2cn3ccccc3n2)cc1OC ?
tim10-1 inh: inactive; tim23-1 inh: inactive; NLRP3 yeast inh: inactive; TIM10 inh: inactive; PfHsp90 set2: inactive

Results for CN(C(=O)c1cccc(NC(=O)Cc2ccc(NC(=O)C3CCN(C(=O)C4CCCC4)CC3)cc2)c1)C1CCCC1 ?
PfHsp90 set2: inactive

How did Cc1c(C(=O)N2CCCCC2)c(S(=O)(=O)NCCc2ccc(Cl)cc2)c(C)n1C do in these assays?
tim10-1 inh: inactive; tim23-1 inh: inactive; NLRP3 yeast inh: inactive; TIM10 inh: inactive; PfHsp90 set2: inactive

Results for COc1cccc(N2CCN(C3CC(=O)N(c4ccc(Cl)c(Cl)c4)C3=O)CC2)c1 (centres undefined) ?
tim10-1 inh: 55; tim23-1 inh: inactive; NLRP3 yeast inh: inactive; TIM10 inh: 41; PfHsp90 set2: inactive; tim10-1 conf: 31; tim10 confirm: 40

How did COc1ccc(CCC(=O)OCC(=O)Nc2sccc2C(N)=O)cc1OC do in these assays?
tim10-1 inh: inactive; tim23-1 inh: inactive; NLRP3 yeast inh: inactive; TIM10 inh: inactive; PfHsp90 set2: inactive

What do the screens show for `COc1ccc(C(C#N)=C2C=CC(=NO)C=C2)cc1`?
tim10-1 inh: 50.5; tim23-1 inh: inactive; NLRP3 yeast inh: inactive; TIM10 inh: 81.2; PfHsp90 set2: 115.1; tim10-1 conf: 54.5; tim10 confirm: 90.8

How did Cc1ccc(COc2ccc(Br)cc2/C=N/O)cc1 do in these assays?
tim10-1 inh: 50.8; tim23-1 inh: inactive; NLRP3 yeast inh: inactive; TIM10 inh: 45.5; PfHsp90 set2: inactive; tim10-1 conf: inactive; tim10 confirm: inactive

Results for Cc1ccc(NC(=O)c2cccc3c2C(=O)N(C2CCCCC2)C3)c(C)c1 ?
tim10-1 inh: inactive; tim23-1 inh: inactive; NLRP3 yeast inh: inactive; TIM10 inh: inactive; PfHsp90 set2: inactive

What do the screens show for `CCc1cc(C(=O)Nc2cc(S(=O)(=O)N(CC)CC)ccc2N2CCOCC2)sc1C`?
tim10-1 inh: inactive; tim23-1 inh: inactive; NLRP3 yeast inh: inactive; TIM10 inh: inactive; PfHsp90 set2: inactive

Results for CCOc1ccc(Cl)cc1S(=O)(=O)n1nnc2ccccc21 ?
tim10-1 inh: 45.5; tim23-1 inh: inactive; NLRP3 yeast inh: inactive; TIM10 inh: 51.3; PfHsp90 set2: inactive; tim10-1 conf: 42.0; tim10 confirm: inactive

How did O=C(Nc1nc2nc(-c3ccccc3)cc(-c3ccccc3)n2n1)c1ccco1 do in these assays?
tim10-1 inh: 42.7; tim23-1 inh: inactive; NLRP3 yeast inh: inactive; TIM10 inh: 60.0; PfHsp90 set2: inactive; tim10-1 conf: inactive; tim10 confirm: inactive

What do the screens show for `O=C(/C=C/c1cccc(Cl)c1)Nn1c(-c2cccs2)nc2ccccc2c1=O`?
tim10-1 inh: 45; tim23-1 inh: inactive; NLRP3 yeast inh: inactive; TIM10 inh: 43; PfHsp90 set2: inactive; tim10-1 conf: 36; tim10 confirm: inactive

Screens as filed in PubChem.
